Bioassay records as filed in PubChem.
Cycloheximide cs: counter-screen for Shiga toxin inhibitors: cycloheximide protein synthesis inhibition | max response, % | 12% of 300,000 active | cell reporter, cycloheximide protein synthesis inhibition counterscreen; in the data active means max response mostly above about 13%, no sharp cut-off; inactive means mostly below about 14%; further: read at 38.3 µM for the half of the compounds with a filed dose; 0% is about no effect
Sm TGR block: blocks Schistosoma mansoni thioredoxin glutathione reductase. Potency, µM (doses to about 114 µM), for inactives: at the highest dose activity change, negative = inhibition, hits mostly inhibitors. AID 485364. 3% of 360,000 active. Q962Y6. purified TGR, DTNB reduction, TNB absorbance 405 nm; further: potency means the concentration at half of the fitted maximal effect; on the % scale 0 is the no-effect control and ±100 the full control effect; nearly all actives have a fitted effect of over 60% in size
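First, TGR (20 nM dispensed) and NADPH were mixed with compound. Second, a 15 min room-temperature incubation followed. Third, further NADPH and then DTNB were added to start the reaction. Finally, TNB absorbance was monitored kinetically.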
Shiga inhibitor: inhibitors of Shiga toxin in Vero cells. Vero cells, Shiga toxin protein synthesis inhibition reporter. AID 2315. inhibition, % at 38.7 µM. 9.2% of 290,000 active; in the data active means inhibition mostly above about 28%, no sharp cut-off; inactive means mostly below about 43%; further: 0% is about no effect
TbPYK inhibitor: blocks Trypanosoma brucei pyruvate kinase; Q57TT1; 0.12% of 410,000 active; Potency, µM (titrated, usually from 76.8 µM), for the others: at the highest dose activity, negative = inhibition, actives largely listed as inhibitors; TbPYK enzyme, Kinase-Glo Plus ATP luminescence, 45 min; AID 624173; further: potency means the concentration at half of the fitted maximal effect; on the % scale 0 is the no-effect control and ±100 the full control effect; nearly all actives have a fitted effect of over 50% in size
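TbPYK + substrate in 50 mM TEA pH 7.2, 100 mM KCl, 10 mM MgCl2, 0.05% BSA, 0.01% Tween-20; cpd pinned; ADP 130 uM final; 45 min RT; Kinase-Glo Plus 10 min; luminescence endpoint.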
FBPA Giardia inh: Giardia lamblia aldolase inhibition; A8B2U2; 0.71% of 290,000 active; Potency, µM (highest dose often 59.6 µM), for the others: top-dose activity, negative = inhibition, hits mostly inhibitors; purified Giardia FBPA; further: potency means the concentration at half of the fitted maximal effect; on the % scale 0 is the no-effect control and ±100 the full control effect; nearly all actives have a fitted effect of over 55% in size
Target sequence (A8B2U2 whole entry, looked up): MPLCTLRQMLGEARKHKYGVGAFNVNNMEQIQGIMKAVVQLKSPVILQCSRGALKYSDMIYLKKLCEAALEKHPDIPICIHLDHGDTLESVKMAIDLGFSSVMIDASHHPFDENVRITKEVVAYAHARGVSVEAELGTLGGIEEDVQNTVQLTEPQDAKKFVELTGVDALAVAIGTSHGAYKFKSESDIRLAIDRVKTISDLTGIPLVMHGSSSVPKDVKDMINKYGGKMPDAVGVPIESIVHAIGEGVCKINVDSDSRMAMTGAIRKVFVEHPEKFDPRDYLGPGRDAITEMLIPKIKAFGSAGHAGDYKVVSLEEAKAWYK
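40 nM FBPA preincubated 10 min at RT with compound (up to 57.5 uM final), then substrate plus GAPDH/TPI/NAD/arsenate coupling and diaphorase/resazurin added. Fluorescence read after 20 min at RT, 525/598 nm.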
LmPK inhibitor: inhibitors of Leishmania mexicana pyruvate kinase | Q27686 | purified LmPK, Kinase-Glo ATP luminescence, 1 h | Potency, µM (titrated, usually from 57.5 µM), for the others: at the top dose activity change, negative = inhibition, actives largely listed as inhibitors | 0.37% of 290,000 active | AID 1721; further: potency means the concentration at half of the fitted maximal effect; on the % scale 0 is the no-effect control and ±100 the full control effect
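Purified LmPK (0.1 nM) with 0.5 mM PEP and 0.1 mM ADP in imidazole buffer pH 7.2 with MgCl2/KCl, 1 h at room temperature. ATP formed was read by luciferase luminescence and normalized to no-enzyme and uninhibited controls.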
Active calls of the source: *; [ ] = dose if it differs, or a comment. The sample as a whole holds a higher share of hits than the screen did. Unless noted, the call rests on the fitted dose curve; in most records, active means well fitted curve in the direction sought with a large enough effect; inconclusive means small, poorly fitted or top-dose-only effect, or another doubt; inactive means no such curve, though single readings can be large; an effect the other way counts as inactive or inconclusive.

For O=C(Cn1ccc(C(F)(F)F)n1)N/N=C/c1ccc2c(c1)OCO2 the results were Cycloheximide cs 37*, Sm TGR block 9%, Shiga inhibitor 122*, TbPYK inhibitor -9%, FBPA Giardia inh 4% and LmPK inhibitor -6%.
`Cc1ccc(N2C(=O)c3n[nH]c(C)c3C2c2ccco2)cc1` (stereo not given) gave Cycloheximide cs 37*, Sm TGR block -12%, Shiga inhibitor 73*, TbPYK inhibitor -14%, FBPA Giardia inh -7% and LmPK inhibitor -1%.
`CN(Cc1ccc(Cl)cc1)C(=O)CCl` gave Cycloheximide cs 2, Sm TGR block 1.8µM*, Shiga inhibitor 4, TbPYK inhibitor 1%, FBPA Giardia inh -6% and LmPK inhibitor 10%.
Screening COc1ccc2c(c1OC)C(=O)N1c3ccccc3COC21 (stereo not given) returned Cycloheximide cs 41*, Sm TGR block 9%, Shiga inhibitor 80*, TbPYK inhibitor -1%, FBPA Giardia inh -9% and LmPK inhibitor -14%.
`COc1ccc(C(=O)NN=C2CCCC2)c(OC)c1` gave Cycloheximide cs 20*, Sm TGR block 0%, Shiga inhibitor 28, TbPYK inhibitor 0%, FBPA Giardia inh -7% and LmPK inhibitor 6%.
Cc1ccc(C(=O)OCC(=O)NCc2cccs2)c(C)c1 was read as Cycloheximide cs 41*, Sm TGR block 0%, Shiga inhibitor 113*, TbPYK inhibitor 1%, FBPA Giardia inh 0% and LmPK inhibitor 1%.
Screening Cc1ccc(NC(=O)COC(=O)CCc2c[nH]c(=O)[nH]2)cc1 returned Cycloheximide cs -2, Sm TGR block 32µM*, Shiga inhibitor 13, TbPYK inhibitor -1%, FBPA Giardia inh -4% and LmPK inhibitor -2%.
Screening CC(C)[C@@]1(NC(=O)[C@H]2C[C@H]3c4cccc5[nH]cc(c45)C[C@@H]3N(C)C2)O[C@]2(O)[C@H]3CCCN3C(=O)CN2C1=O (tested in a mixture with another compound) returned TbPYK inhibitor 0%.
Nc1c(-c2ccc(Cl)cc2)cnn1-c1cccc(C(F)(F)F)c1 was read as Cycloheximide cs 19, Sm TGR block 13%, Shiga inhibitor 41, TbPYK inhibitor 0%, FBPA Giardia inh 0% and LmPK inhibitor 4%.
For COC(=O)Cc1[nH]n(-c2nc3ccccc3s2)c(=O)c1C(C)=Nc1ccc(C)cc1 the results were Cycloheximide cs 35*, Sm TGR block -8%[57.1 µM], Shiga inhibitor 93*, TbPYK inhibitor -5%, FBPA Giardia inh -9% and LmPK inhibitor 0%.
`CCCCOc1ccc(-c2ncc(C(=O)O)c(C)n2)cc1` gave Cycloheximide cs 28*, Sm TGR block 1%, Shiga inhibitor 99*, TbPYK inhibitor -9%, FBPA Giardia inh 8% and LmPK inhibitor -4%.
Screening Cc1cc(C)n2nc(-c3ccc(Cl)cc3)cc2n1 returned Cycloheximide cs 43*, Sm TGR block 1%, Shiga inhibitor 100*, TbPYK inhibitor 10%, FBPA Giardia inh -1% and LmPK inhibitor 0%.
Screening COc1ccccc1NC(=O)c1ccccc1-c1nc(-c2ccccc2OC)no1 returned Cycloheximide cs 21*, Sm TGR block -9%, Shiga inhibitor 24, TbPYK inhibitor -3%, FBPA Giardia inh 4% and LmPK inhibitor -11%.
For Cc1ccc(OCCc2csc(N)n2)cc1 the results were Cycloheximide cs 34*, Sm TGR block -34%, Shiga inhibitor 54*, TbPYK inhibitor 0%, FBPA Giardia inh -1% and LmPK inhibitor 1%.
For CC1=[N+](CC(=O)c2ccccc2)CCn2cccc21 the results were Cycloheximide cs 34*, Sm TGR block -12%, Shiga inhibitor 58*, TbPYK inhibitor -9%, FBPA Giardia inh -8% and LmPK inhibitor 7%.
CCC1CCCCN1C(=O)COC(=O)c1cc2ccccc2cc1O (stereo not given) was read as Cycloheximide cs 50*, Sm TGR block 31%[11.4 µM], Shiga inhibitor 80*, TbPYK inhibitor 6%, FBPA Giardia inh -3% and LmPK inhibitor 12%.
Nc1ncncc1-c1ccc2ccccc2c1 was read as Cycloheximide cs -4, Sm TGR block 17%, Shiga inhibitor -13, TbPYK inhibitor 0%, FBPA Giardia inh -2% and LmPK inhibitor 1%.
CCOc1ccc(C(=O)Nc2c(C(=O)Nc3ccccc3OC)oc3ccccc23)cc1OCC was read as Sm TGR block -6% and TbPYK inhibitor -2%.
For O=C(O)c1ccccc1-c1noc(-c2ccccc2F)n1 the results were Sm TGR block -2%.
`O=C(CCS(=O)(=O)c1cccc2nonc12)N1CCCc2ccccc21` gave Cycloheximide cs 4, Sm TGR block 35µM*, Shiga inhibitor 44, TbPYK inhibitor 2%, FBPA Giardia inh 4% and LmPK inhibitor -1%.
`Cc1ccc(CC2CC(=O)N(CCc3ccccc3)C2=O)cc1` (stereo not given) gave Cycloheximide cs 19*, Shiga inhibitor 59, TbPYK inhibitor 3%, FBPA Giardia inh -8% and LmPK inhibitor 2%.
For N#Cc1c(NC(=O)CSc2nnnn2C2CCCCC2)sc2c1CCCC2 the results were Cycloheximide cs -7, Sm TGR block -15%, Shiga inhibitor -15, TbPYK inhibitor 5%, FBPA Giardia inh 3% and LmPK inhibitor 1%.
For Cn1c(=O)c(-c2ccc(F)cc2)nc2cnc(Nc3ccccc3)nc21 the results were FBPA Giardia inh 0%.
For O=C(c1cccc(COc2ccc(Cl)cc2Cl)c1)N1CCN(c2ccccn2)CC1 the results were Cycloheximide cs 92*, Sm TGR block 10%, Shiga inhibitor active, TbPYK inhibitor 2%, FBPA Giardia inh 8% and LmPK inhibitor 1%.
`COc1ccc(C2/C(=C(\O)c3ccc4c(c3)OCCO4)C(=O)C(=O)N2c2nc(C)c(C(C)=O)s2)cc1` (stereo not given) gave Cycloheximide cs 10, Sm TGR block -24%, Shiga inhibitor 1, TbPYK inhibitor 2%, FBPA Giardia inh -2% and LmPK inhibitor -1%.
For COc1ccccc1CNC(=O)C1CCC(=O)N(CCCN2CCCC2=O)C1 (stereo not given) the results were Cycloheximide cs -3, Sm TGR block -8%, Shiga inhibitor -6, TbPYK inhibitor 2%, FBPA Giardia inh 7% and LmPK inhibitor 0%.
CCCCOc1ccc(C(=O)NC)cc1 was read as Cycloheximide cs 21, Sm TGR block -2%, Shiga inhibitor 20, TbPYK inhibitor 0%, FBPA Giardia inh 4% and LmPK inhibitor -2%.
O=C(Nc1cccc(-c2nc3ccccc3[nH]2)c1)c1ccccc1F was read as Sm TGR block -6% and TbPYK inhibitor 1%.
`Cc1ccc(S(=O)(=O)CCc2nc3ccccc3s2)cc1` gave Cycloheximide cs 5, Sm TGR block -4%, Shiga inhibitor 20, TbPYK inhibitor -4%, FBPA Giardia inh -1% and LmPK inhibitor -3%.
CC(=O)c1cccc(NC(=O)c2noc3c2CCCC3)c1 was read as Sm TGR block 2% and TbPYK inhibitor -4%.
CNc1cnc(-c2cccc(C(=O)N3CCOCC3)c2)cn1 was read as TbPYK inhibitor 1%.
For CC(C)(C)c1ccc(C(=O)N2CCCC2)s1 the results were Cycloheximide cs 26*, Sm TGR block -3%, Shiga inhibitor 51*, TbPYK inhibitor 2%, FBPA Giardia inh 2% and LmPK inhibitor -9%.
